From PubChem BioAssay AID455 (Sanford-Burnham Center for Chemical Genomics, 2006)
The whole screen tested about 10,000 compounds, of which about 20 (0.2%) were called active. This excerpt belongs to a sample that is enriched for actives. A number with no mark means an inactive call.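 The calls were made as follows: active = a compound raising TNF-alpha-driven VCAM-1 surface staining, with its hit status upheld on visual or statistical review; inactive = the rest, including hits rejected on review.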

assay: boosters of cytokine-driven VCAM-1 levels – cell-based, plate reader, pooled HUVEC, TNFa stimulus (AID 455); settings: HUVEC TNFa-induced VCAM-1 immunofluorescence; stronger effect = higher value, 100% set by best visually verified hit,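 tested at 5 µM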;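 as to augmentation: 0% = TNFa plus DMSO wells and 100% = a visually confirmed top hit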

SMILES | augmentation
COc1cccc(NC(=O)N(CCCN2CCOCC2)C(C)c2cc3cccc(OC)c3o2)c1 (configuration not stated) | inactive
O=C(NC1CCCCCC1)c1cc(S(=O)(=O)N2CCC3(CC2)OCCO3)ccc1F | inactive
Cc1ccc(Br)cc1S(=O)(=O)N1CCN(c2ccccc2)CC1 | inactive
CCOc1ccccc1N1CC(O)=C(c2nc3ccccc3s2)C1=N | inactive
Cn1c(=O)cc(SCC(=O)NCc2cccnc2)c2ccccc21 | inactive
COC(=O)Cc1cc(=O)[nH]c(Nc2nc3ccccc3o2)n1 | inactive
CC(O)c1nc2ccccc2n1C1CCCCC1 (configuration not stated) | inactive
COC(=O)c1ccc(CNC(=O)CSc2nc3sc(C)c(C)c3c(=O)n2C)o1 | inactive
O=C(Nc1cccc(F)c1)c1ccc2c(c1)OCO2 | inactive
CC(C)NC(=O)CSc1nc2ccccc2n1-c1ccccc1 | inactive
CC(=O)SCCC(=O)Nc1ccccc1 | inactive
CCOC(=O)Cc1cc(=O)n2[nH]c(C)c(-c3ccc(OC)cc3)c2n1 | inactive
COC(=O)C1C2C=CC3(CN(CC4CCCO4)C(=O)C13)O2 (configuration not stated) | inactive
COc1cc(NC(=O)C2CCCN2S(=O)(=O)c2cccc3cccnc23)cc(OC)c1OC (configuration not stated) | inactive
Cc1ccc(O)c(-c2cc3ccccc3[nH]2)c1 | inactive
O=C1C2CCCN2C(c2ccc(Cl)cc2)N1c1nccs1 (configuration not stated) | inactive
FC(F)Sc1nnc(-c2cccs2)n1-c1ccccc1 | inactive
CC1(C)Cc2ccccc2C(N)=C1C#N | inactive
Cc1cc2c(=O)n(CC(=O)N3CCN(c4ccccc4)CC3)cnc2s1 | inactive
C=CCSc1n[nH]c(-c2ccc(OC)cc2)n1 | inactive
COc1ccc(S(=O)(=O)Nc2ccc(F)c(F)c2)cc1Cl | inactive
COc1ccc2nc(NC(=O)c3ccoc3C)sc2c1 | inactive
CCOC(=O)c1ccccc1NC(=O)CSc1nc2c(c(=O)n(C)c(=O)n2C)n1C | inactive

SMILES | augmentation
Cc1nn(-c2ccccc2)c2c1C(c1c(C)[nH]c(C#N)c1C)C(C#N)=C(N)O2 (configuration not stated) | inactive
COc1ccc(-c2noc(CN3CCC(Cc4ccccc4)CC3)n2)cc1 | 30.2%
CN(C)c1cccc(C(=O)OCC(=O)NCc2ccco2)c1 | inactive
CC(=O)c1ccccc1NS(=O)(=O)c1c(C)nn(-c2ccccc2)c1C | inactive
Cc1cc(OCC(O)CN2CCN(CCO)CC2)ccc1C(C)C (configuration not stated) | inactive
COc1cc2[nH]c(=O)c(C(=O)NCCCN3CCCCC3)c(O)c2cc1OC | inactive
COc1ccc(S(=O)(=O)Nc2ccc(F)c(Cl)c2)cc1OC | 70.4% (active)
COc1ccccc1CN1CC(C(=O)N2CCN(c3ccc(F)cc3)CC2)CC1=O (configuration not stated) | inactive
CCOc1cc(C2NC(=O)N(C)C(C)=C2C(=O)OC)cc(Br)c1O (configuration not stated) | inactive
O=C(CN1CCN(Cc2ccc(F)cc2Cl)C1=O)NCCCN1CCOCC1 | inactive
CCc1nc(N[C@@H](Cc2c[nH]c3ccccc23)C(=O)O)c2oc3ccccc3c2n1 | inactive
COC(=O)c1ccc(Cl)c(NC(C)=O)c1 | 82.8% (active)
O=C(Cn1c(NCCO)nc2ccccc21)c1ccccc1 | inactive
Cc1ccc(NC(=O)CSc2nnc(NC(=O)CN3CCOCC3)s2)cc1 | inactive
CCOC(=O)c1cc(CC)sc1NC(=O)COC | inactive
CCC(=O)N1CCc2cc(S(=O)(=O)CCC(=O)Nc3nc(C)cs3)ccc21 | inactive
CCOC(=O)CN1C2=NCCN2c2ccccc21 | inactive
COc1ccccc1C1CC(c2ccc(C)cc2)Nc2ncnn21 (configuration not stated) | inactive
CCCCSc1nnc([C@H](C)NC(=O)OC(C)(C)C)o1 | inactive
COc1cccc(NC(=O)N2CCN(c3cccc(C)c3C)CC2)c1 | 100% (active)
CCn1c(=S)ccc2ccc(OC)cc21 | inactive
CC(=O)Nc1ccc(Cl)cc1C(=O)O | inactive
COc1ccc(NC(=O)CSc2nnc(Cc3cccn3C)n2-c2ccc(F)cc2)cc1 | inactive

SMILES | augmentation
O=C(OC1CCOC1=O)c1ccc2ccccc2n1 (configuration not stated) | inactive
COc1ccc(-c2nnc(SCC(=O)NC(=O)NCc3ccco3)o2)cc1 | inactive
O=C(Nc1ccc2c(c1)OCO2)N1CCN(c2ncccn2)CC1 | inactive
O=c1cc(NCc2ccccc2)nc2n1CCCS2 | inactive
CN(C)c1ccc(CNn2cnnc2)cc1 | inactive
CCOc1ccc(NC(=O)CSc2nccn2C)cc1 | inactive
Cc1ccc(NC(=O)CSc2nnc(CSc3nc(C)cc(C)n3)n2Cc2ccco2)c(C)c1 | inactive
COc1ccc(N2CCN(CCNS(=O)(=O)c3cccc4nsnc34)CC2)cc1 | inactive
O=C(Nc1cccc2ncccc12)c1ccc2c(c1)OCCO2 | 81% (active)
Cc1cccc(CCNC(=O)C2CCCN(S(=O)(=O)c3cnc[nH]3)C2)c1 (configuration not stated) | inactive
O=C1CCCN1CCCNc1ncnc2c1[nH]c1ccc(Cl)cc12 | inactive
Cc1cccc(C(=O)N2CCN(C(=O)c3cccc(C)c3)C(C)C2)c1 (configuration not stated) | inactive
Cc1csc(NC(=O)c2ccccc2C(=O)O)n1 | inactive
O=C(NCCCn1ccnc1)c1cnn2c1NC(c1ccccc1)CC2C(F)(F)F (configuration not stated) | inactive
CCOc1ccc(NC(=O)CCN2CCN(c3ccccc3)CC2)cc1 | inactive
COc1ccc(-c2oc3ncn(CCN4CCOCC4)c(=N)c3c2-c2ccc(OC)cc2)cc1 | inactive
c1cncc(-c2nc3c4ccccc4nc(N4CCC(N5CCCCC5)CC4)n3n2)c1 | inactive
CCOC(=O)CSc1nnc(CNC(=O)c2ccc(S(=O)(=O)N3CCCC3)cc2)n1C | inactive
O=C(CSc1nnc2ccccn12)NCCN1C(=O)CSC1=O | inactive
Cc1cc(C)n(-c2nc3sc4c(c3c3nnc(SCC(N)=O)n23)CC(C)(C)OC4)n1 | inactive
O=C(c1ccc(S(=O)(=O)N2CCOCC2)cc1)N(c1ccc(F)cc1)C1C=CS(=O)(=O)C1 (configuration not stated) | inactive
CC(C)C(=O)N1CCN(c2nc(-c3ccccc3)c3c(c2C#N)CCCC3)CC1 | inactive
O=C(CSc1nnc2scc(-c3ccccc3)n12)N1CCN(Cc2ccccc2)CC1 | inactive

SMILES | augmentation
COc1ccc(Cn2c(CCCO)nc3ccccc32)cc1OC | inactive
Cc1ccc(C)c(N2CCN(C(=O)c3ccc(CS(=O)(=O)c4ccccc4C)o3)CC2)c1 | inactive
CCc1nnc(NC(=O)c2ccc(S(=O)(=O)NCC(C)C)cc2)s1 | inactive
CCOc1ccccc1N1C(=O)CC(Sc2ncccc2C(=O)O)C1=O (configuration not stated) | inactive
C=CCn1c(-c2ccc(OC)cc2)nc2ccccc21 | inactive
COc1ccccc1C1/C(=C(\O)c2c(C)nc3c(C)cccn23)C(=O)C(=O)N1CCCN(C)C (configuration not stated) | inactive
CC(=O)c1ccccc1Oc1nc(CN2CCOCC2)nc2scc(-c3cccs3)c12 | inactive
COc1ccccc1NC(=O)NC(N)=O | inactive
COc1ccc(C(=O)N2CCCc3ccccc32)cc1 | inactive
O=C(CNC(=O)c1cccs1)NCCN1CCN(c2ccccc2F)CC1 | inactive
Cc1ccc(S(=O)(=O)N2CCC(C(=O)NCCN3CCCCCC3)CC2)cc1 | inactive
CCCC(=O)NCCc1cc2c(C)ccc(C)c2[nH]c1=O | inactive
COCc1nnc(SCC(=O)NC(C)c2ccccc2)n1-c1ccccc1 (configuration not stated) | inactive
O=C(CSc1nnnn1-c1ccccc1)Nc1ccc(Cl)cc1 | inactive
Cc1cc(C)nc(N2CCCC(C(=O)Nc3nc4ccc(S(C)(=O)=O)cc4s3)C2)n1 (configuration not stated) | inactive
CCN1C(=O)c2cccc3c(NC(=O)c4ccc5c(c4)OCCO5)ccc1c23 | inactive
O=C1CCCN1Cc1ncnn1-c1ccccc1 | inactive
O=C(C1CC1)N1CCc2cc(Br)cc(S(=O)(=O)N3CCOCC3)c21 | inactive
Cc1nc2cc(-n3ccc(=O)cc3)ccc2n1-c1ccccc1 | inactive
Cc1ccc(C)c(CSc2nnc(CCN)o2)c1 | inactive
CCOC(=O)c1[nH]c(C)c(C(=O)Nc2ccc(Cl)cc2)c1C | inactive
CCOC(=O)c1c(NC(=O)Cn2c(=O)oc3ccccc32)oc(C)c1C(C)=O | inactive
CCOc1ccc(OCC)c(NC(=O)CCCN2C(=O)c3cccnc3C2=O)c1 | inactive

SMILES | augmentation
CN(C)c1ccc(C=Nc2ccc(N(C)C)cc2)cc1 | inactive
CCOC(=O)N1CCN(C(=O)Cn2ncn3nc(-c4cccs4)cc3c2=O)CC1 | inactive
COc1ccc(-c2noc(C3CCCN(C(=O)CCc4ccccc4)C3)n2)cc1 (configuration not stated) | inactive
COc1ccc(CCn2c(-c3ccco3)nc3nc4ccccc4nc32)cc1 | inactive
COC(=O)c1ccc(CSc2nc(-c3ccc(OC)cc3)nc3c2c(=O)n(C)c(=O)n3C)o1 | inactive
COc1cccc(-n2c(C)nc3c(cnn3-c3ccc(Cl)cc3)c2=O)c1 | inactive
COCCn1c(CN2CCN(c3cccc(Cl)c3)CC2)nc2c1c(=O)n(C)c(=O)n2C | inactive
Cc1ccc2[nH]c(=O)c(C(c3nnnn3CCc3ccccc3)N3CCOCC3)cc2c1 (configuration not stated) | inactive
CC1/C(=N/O)C(CN(C)C)C2CC1C2(C)C (configuration not stated) | inactive
Cn1cccc1-c1nc2ccc(NC(=O)c3ccco3)cc2[nH]1 | 65.1%
CCOC(=O)C1C2C=CC3(CN(Cc4ccco4)C(=O)C13)O2 (configuration not stated) | inactive
O=c1c2[nH]c3ccc(Cl)cc3c2ncn1Cc1ccccn1 | 100% (active)
CC(C)(C)c1ccc(OCC(=O)O)cc1 | inactive
CCCCC(NS(=O)(=O)c1ccc(OC)cc1)C(=O)O (configuration not stated) | 66.3% (active)
CN(CCNC(=O)c1ccc(N2CCCC2=O)cc1)CCc1ccccc1 | inactive
c1ccc2c3nnc4n(c-3nc2c1)CCCS4 | inactive
O=C1c2ccccc2C(Nc2ccc3nc(-c4cccnc4)[nH]c3c2)N1Cc1ccco1 (configuration not stated) | inactive
Cn1c(Cc2ccccc2)nnc1SCC(=O)c1ccc(Br)s1 | inactive
CN(Cc1ccccc1)S(=O)(=O)c1ccc(S(=O)(=O)N2CCN(CCC#N)CC2)cc1 | inactive
O=C(Nc1ccccc1-c1nc2ccccc2o1)c1ccc2c(c1)OCCO2 | inactive
